This is a sample that favours compounds with a hit; in the whole collection about 6% have one here.
D3 ag: agonists of human D3 dopamine receptor | P35462 | D3R DiscoveRx beta-arrestin cells, luminescence, 90 min | max activation, % | 410,000 compounds, 0.58% hits; in the data active = max activation above about 30%
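Cells at 1500/well, incubated overnight, then treated with pinned compounds (dopamine as control) for 90 min at 37 degrees C. DiscoveRx reagent added for 30 - 60 minutes at room temperature; luminescence read.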
D1 antag: human D1 dopamine receptor antagonism; HEK293 TREx D1 cells, calcium flux, dopamine EC80; stronger effect = lower value; activity change, negative = inhibition, % at 10 µM; 360,000 compounds, 3.2% hits; in the data active = activity change below about -30%
Target sequence (P21728 whole entry, looked up): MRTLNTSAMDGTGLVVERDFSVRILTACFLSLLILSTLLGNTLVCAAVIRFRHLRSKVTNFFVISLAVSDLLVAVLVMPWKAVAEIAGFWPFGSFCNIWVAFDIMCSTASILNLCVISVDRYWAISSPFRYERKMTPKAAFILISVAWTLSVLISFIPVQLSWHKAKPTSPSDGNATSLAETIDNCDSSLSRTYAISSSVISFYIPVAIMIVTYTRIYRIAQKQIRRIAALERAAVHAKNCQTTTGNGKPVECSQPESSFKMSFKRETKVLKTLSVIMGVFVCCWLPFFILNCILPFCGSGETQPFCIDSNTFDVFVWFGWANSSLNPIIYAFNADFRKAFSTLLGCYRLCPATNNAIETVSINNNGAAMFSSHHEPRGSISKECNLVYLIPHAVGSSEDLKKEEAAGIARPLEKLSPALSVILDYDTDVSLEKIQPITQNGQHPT
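HEK293 T-REx cells expressing inducible, force-coupled D1 receptor; no-wash Ca dye, 30–90 min RT. Cmpd → 180 s read at 1 Hz → EC80 DA → 180 s read.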
D1 PAM: enhances dopamine response at the human D1 receptor; P21728; potentiation, % at 10 µM; HEK293 TREx D1 cells, calcium flux, dopamine EC20 potentiation; 360,000 compounds, 0.036% hits; in the data active = potentiation above about 30%
D3 antag: blocks the human D3 dopamine receptor; P35462; D3R cells, DiscoveRx beta-arrestin luminescence, antagonist mode; stronger effect = lower value; max response, negative = inhibition, %; 360,000 compounds, 2.5% hits; AID 652054; in the data active = max response below about -50%; inconclusive = no clear call, values can overlap the other calls
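Cells plated overnight at 1500 cells/well, then exposed to library compounds with dopamine controls for 90 minutes at 37 degrees C. DiscoveRx reagent added for 30–60 minutes at room temperature; luminescence read, quantitative HTS format.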
D1 agonist: human D1 receptor agonism; P21728; HEK293 T-REx D1 cells, calcium flux, agonist mode; activation, % at 2 µM; 360,000 compounds, 1% hits; AID 504660; in the data active = activation above about 30%
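Inducible HEK293 T-REx D1 cells, force-coupled to calcium signalling, were plated at 4000 cells/well with tetracycline and held overnight at 30 C. After no-wash calcium dye loading, compound-evoked calcium rise over 180 s flagged agonists.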
Large screens that a line does not name were inactive; ! = a repeat was not active.

Cc1ccc(OCCCCCCN2CCNCC2)c(Br)c1	none (no result: D1 antag, D1 PAM, D1 agonist)
CC1CCC2(CC1)SCC(=O)N2c1ccccc1 (stereo not drawn)	none
Cc1[nH]c2ccccc2c1-c1nc2ccccc2[nH]1	D1 antag -77
O=C(Cc1ncc(C(F)(F)F)cc1Cl)NCc1ccco1	none
O=C(NCc1ccc(F)cc1)C1CCCN(S(=O)(=O)c2ccc(Br)s2)C1 (stereo not drawn)	none
CCCCn1c(=O)[nH]c(=O)c2c1nc(Cn1ncc(Cl)c(Cl)c1=O)n2CCC	D3 antag -64.4
CN(C)N1C(N)=C(C#N)C(c2cccs2)C2=C1CCCC2=O (stereo not drawn)	none
O=[N+]([O-])c1ccc(N/N=C/c2sc(N3CCOCC3)nc2-c2ccccc2)c(S(=O)(=O)Nc2ccc(Cl)cc2)c1	D1 antag -34.6, D3 antag -70.1, D1 agonist 62.4
Cc1ccc(C)c(NC(=O)CN(C)C(=O)c2ccc(-n3cncn3)c([N+](=O)[O-])c2)c1	none
Cc1ccc2sc(N(CCCN(C)C)C(=O)CCS(=O)(=O)c3ccccc3)nc2c1C	D3 antag inconclusive, D1 agonist 64
CN(C)c1c2ccccc2nc2c(F)c(F)c(F)c(F)c12	none
c1ccc(CCCN2CCOCC2)cc1	none
CC1CCCN(CCOCCOc2ccc(Br)cc2Cl)C1 (stereo not drawn)	D1 antag -32.1, D3 antag -82.5
CN1CCC(=C2c3ccccc3C=Cc3ccccc32)CC1	D1 antag -84.4, D3 antag -115.0 (no result: D3 ag, D1 PAM, D1 agonist)
CN1CCN(CCOCCOc2ccc(Br)cc2Cl)CC1	D3 antag -61.2
Cc1cccc(C(=O)NCN2CCN(c3ccccc3C#N)CC2)c1	D3 antag -76 (no result: D1 antag, D1 PAM, D1 agonist)
CCN(CC)c1ccc2cc(-c3nnc(-c4ccccc4)o3)c(=O)oc2c1	D1 agonist 243.6
O=C(CCCc1nc(-c2ccc(Cl)cc2)no1)NCC1CCCO1 (stereo not drawn)	D3 ag 34
COc1cc(NC(=O)Cn2ccc3ccccc3c2=O)cc(OC)c1OC	none (no result: D3 antag)
C[C@@H](NC(=O)c1nc[nH]c1C(=O)NCC(=O)OCc1ccccc1)c1ccccc1	D3 ag 47
O=C1CC(NNC(=O)c2ccccc2)C(=O)N1 (stereo not drawn)	D1 antag -40.5
O=C(CS(=O)(=O)Cc1ccccc1)N1CCN(c2cccc(C(F)(F)F)c2)CC1	D1 antag -33, D3 antag inconclusive
O=C(NC1CCCC1)c1cnn(-c2ccc(F)cc2F)c1C1CCNCC1	none (no result: D3 antag)
Cc1ccccc1-c1nc(SCC(=O)NCC2CCCO2)c2c(=O)n(C)c(=O)n(C)c2n1 (stereo not drawn)	none (no result: D3 antag)
COC(=O)c1ccc(CSc2n[nH]c(=S)s2)o1	none
Cc1ccc(N2C(=O)C(CC(=O)Nc3ccc(F)cc3)N(CCC3=CCCCC3)C2=O)cc1 (stereo not drawn)	none (no result: D3 antag)
COc1ccc2[nH]c(C)c(C(=O)CN3CCN(C/C=C/c4ccccc4)CC3)c2c1	D3 antag -57.4
COc1ccc(-c2cn3nc(N4CCC(C(=O)NCc5cccc(Cl)c5)CC4)sc3n2)cc1	none (no result: D3 antag)
C=CCNC(=S)NC(=O)c1ccc(C)c(Br)c1	none (no result: D1 antag)
Cc1ccc(NC(=O)C2CCCN(C(=O)c3cnn(-c4ccccc4)c3-n3cccc3)C2)cc1 (stereo not drawn)	none (no result: D3 antag)
O=C(/C=C/c1cn(CC(O)CN2CCCCCC2)c2ccccc12)c1ccc(Br)cc1 (stereo not drawn)	D1 agonist 45 (no result: D3 antag)
COc1ccc(-c2c3c(cc(C)[n+]2[O-])oc2ccc(OC)cc23)cc1	D1 antag -30
COCCNC(=O)c1cccc(-n2c(C)nc3cccnc32)c1	none (no result: D3 antag)
Cc1cccc(NC(=O)c2cc(S(=O)(=O)N3CCCC3)cn2C)c1	none
CCN(CC(=O)Nc1c(F)cccc1F)C(=O)CNC(=O)c1ccc2c(c1)OCO2	D1 antag -32.5
Cc1ccc(OCCSc2nc3ccccc3n2CC(=O)N2CCCCC2)c(C)c1	D1 antag -44 (no result: D3 antag)
O=C(Cc1ccccc1)NC1CCN(Cc2ccccc2)CC1	D3 antag inconclusive
COc1ccc(NC(=O)c2oc3ccccc3c2NC(=O)C23CC4CC(CC(C4)C2)C3)cc1	none (no result: D3 antag)
COc1cccc(C(=O)Nc2cc(-c3ccccc3)no2)c1	none (no result: D3 antag)
COc1cccc(CN(C)C(c2ccccc2)c2ccccc2)c1OC	D3 antag -51
CC[C@]12c3[nH]c4ccccc4c3CCN1C(=O)C(CC(=O)NCCCN(C)C)C[C@@H]2C(=O)N1CCN(C(=O)C2CC2)CC1 (stereo partly drawn)	D3 antag -59 (no result: D1 antag, D1 PAM, D1 agonist)
Cc1cccc(NC(=O)CCCc2ccccc2)c1	D1 antag -58
O=C1NC(=O)/C(=C/c2ccc(-c3cc(C(=O)O)ccc3Cl)o2)S1	D1 antag -45
Cc1nc(-c2ccccn2)nc(SCC(=O)c2ccc(F)cc2)c1Cl	none
